# Reference: PubChem BioAssay (EPA / NIEHS)
# Active and inactive are the calls of the source. Rule for the calls: active = hit-call score of the fitted dose curve at least 0.9, where 1 is the maximum; inactive = score below 0.9.
# Assay: ATG_MRE_CIS: Attagene CIS-FACTORIAL HepG2 Assay for human Metal Responsive Element (MRE) (AID 2282954)
# Details: HepG2 MRE cis-reporter transcription, Attagene multiplex; actives raise or lower the signal
# Procedure: ATG_CIS is a cell-based, multiplexed-readout assay that uses HepG2, a human liver cell line, with measurements taken at 24 hours after chemical dosing in a 24-well plate.ATG_MRE_CIS is one of 52 assay component(s) measured or calculated from the ATG_CIS assay. It is designed to make measurements of mRNA induction, a form of inducible reporter, as detected with fluorescence intensity signals by Reverse transcription polymerase chain reaction (RT-PCR) and Capillary electrophoresis technology.Data from the assay component ATG_MRE_CIS was analyzed into 1 assay endpoint. This assay endpoint, ATG_MRE_CIS, was analyzed with bidirectional fitting relative to DMSO as the negative control and baseline of activity. Using a type of inducible reporter, measures of mRNA for gain or loss-of-signal activity can be used to understand the reporter gene at the transcription factor-level as they relate to the gene MTF1. Furthermore, this assay endpoint can be referred to as a primary readout, because this assay has produced multiple assay endpoints where this one serves a reporter gene function. To generalize the intended target to other relatable targets, this assay endpoint is annotated to the dna binding intended target family, where the subfamily is zinc finger.
# Human liver HepG2 cells are transiently transfected with multiple reporter transcription units (MRTUs) in 6-well plates using FuGene 6 reagent (Roche; 3 ml FuGene/1 mg DNA). The MRTU constructs are regulated by a cis-regulating element (promoter). […] A major difference between the CIS and TRANS system is that in CIS activities of endogenous TFs are measured, whereas the TRANS assay evaluates changes in activities of exogenous, chimeric NR-Gal4 proteins. […] At the end of 24 hour incubation, total RNA was isolated using TriZol reagent (Invitrogen). The isolated RNA is then reverse-transcribed using oligo(dT) primer and Mo-MLV reverse transcriptase (Invitrogen) with DNAse I (Ambion) treatment for 30 min. The one-tenth of the produced cDNA was amplified by PCR using Taq DNA polymerase (Invitrogen) and two reporter sequence-specific primers. The PCR products were fluorescently labeled by primer extension with 6-arboxyfluorescein (6-FAM) 5'-labeled reporter sequence-specific primer (2 min at 95 C, 20 s at 68 C and 10 min at 72 C) and these products were digested with 5U of HpaI (New England Biolabs) for 2h at 37 C. The fragments were purified using Qiaquick PCR columns (Qiagen), analyzed on an ABI 3130xL genetic analyzer (Applied Biosystems) with peak positions identified by using a set of X-rhodamine (ROX)-labeled MapMarker1000 molecular weight standards (BioVentures). The raw capillary electrophoresis data was processed using Attagraph software (Attagene).
SMILES,AC50,outcome
O=Cc1ccc(Cl)c([N+](=O)[O-])c1,142 µM (active),–
CCC(C)(O)CCC=C(C)C (stereo not given),–,inactive
C=CC(=O)OCC(O)COc1ccccc1 (stereo not given),–,inactive
CC(=O)O[C@]1(C(C)=O)CC[C@H]2[C@@H]3C[C@H](C)C4=CC(=O)CC[C@]4(C)[C@H]3CC[C@@]21C,49.9 µM (active),–
CC(=O)c1c(C)cc(C(C)(C)C)cc1C,–,inactive
CCCCC(CC)COCCC#N (stereo not given),–,inactive
O=CCCc1ccccc1,–,inactive
O=c1[nH]nnc2ccccc12,–,inactive
OCCN1CCNCC1,–,inactive
CC(CCO)CCCC(C)(C)O (stereo not given),–,inactive
CCOc1ccccc1OCC,–,inactive
C=C(C)C1CCC(C)CC1O (stereo not given),–,inactive
CCCc1c(OCCCOc2ccc(OCC(=O)O)cc2)ccc(C(C)=O)c1O,79.2 µM (active),–
CC(C)(C)C(=O)c1ccccc1,–,inactive
CCCCC[Si](OCC)(OCC)OCC,–,inactive
C=CCOC(=O)CCC1CCCCC1,–,inactive
COc1c(Cl)c(Cl)c(Cl)c(Cl)c1Cl,–,inactive
CC(=O)C(=O)O,–,inactive
CC(=O)Nc1ccc(C)cc1C,–,inactive
Cc1ccc(O)c(C(C)(C)C)c1,146 µM (active),–

SMILES,AC50,outcome
Clc1cccc(Cl)n1,–,inactive
CCCCCCCCCCC(CO)CCCCCCCC (stereo not given),–,inactive
CC[C@]12CCCN3CCc4c(n(c5ccccc45)[C@@](O)(C(=O)OC)C1)[C@@H]32,–,inactive
CC1(C)[C@@H]2CC[C@@]1(C)[C@H](O)C2,–,inactive
O=C(COc1ccc(Cl)cc1)N1CCN(Cc2ccc3c(c2)OCO3)CC1,74.6 µM (active),–
C=C(C)C(=O)O,–,inactive
O=C(O)c1cn(C2CC2)c2cc(N3CCNCC3)c(F)cc2c1=O,–,inactive
CC(C)C(C)(C)C(C)(C)C(C)(C)S,–,inactive
CCCCNC(=O)NS(=O)(=O)c1ccc(C)cc1,–,inactive
COc1cc(C)cc(O)c1,–,inactive
CCCC(C)C=O (stereo not given),–,inactive
CCCCN,–,inactive
ClCCCl,–,inactive
NC(N)=NC(=O)c1nc(Cl)c(N)nc1N,–,inactive
CC(C)(C)c1cc(CCC(=O)NN)cc(C(C)(C)C)c1O,186 µM (active),–
Cc1cccc(C)c1C,–,inactive
CC(=O)Nc1ccc(CC(=O)O)cc1,–,inactive
O=P(c1ccccc1)(c1ccccc1)c1ccccc1,–,inactive
CC(=O)OCCC(C)CC(C)(C)C (stereo not given),–,inactive
CCCCCCCCCCCCCCCC(=O)O,–,inactive
